Measurements published in PubChem BioAssay AID1508600 (Functional Genomics Laboratory (NCATS/FGL), 2020).
The campaign covered roughly 53,000 sequences. About 3,700 (7%) were called active. Only a selection was taken, and actives are over-represented in it overall. A number with no mark means an inactive call.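 The calls were made as follows: active = gene knockdowns whose robust z-score for IL-1 alpha signal is at least 2 or at most -2, so actives lie on both sides; inactive = the rest.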

Test: Components of the Cytosolic LPS Sensing Pathway: Gene Identification via Genome-wide siRNA Screen;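 also: robust z of the log signal after scaling to non-targeting control siRNA wells of the plate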
Conditions: RAW264.7 macrophages, IL-1a HTRF, actives lie on both sides, screened at 100 nM (by protocol), cells primed 5 h with Pam3CSK4 first
How it was run: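 Knockdown: 100 nM siRNA, 48h, RAW264.7. Stimulation: Pam3CSK4 5 h, then LipidA via TransIT-TKO 24 h. Output: supernatant IL-1a HTRF, negative-control-normalized, log robust z-score; viability by CellTiter-Glo.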

Sequence | z-score
GGAGUAUGCGUACCUGAAGTT against Nr0b2 | -0.903
GGAGAACAUAAUGAAAUCUTT against Fam50a | -0.0744
CGACAAGAAGACUUCGAAUTT against Mnt | -1.28
GCUGCUAUGACCUAUGGCATT against Sptlc2 | -0.543
GGCCCUGUUAGUGCUAUACTT against Amh | -1.15
GGCAUAGAAGAGAUGACAGTT against Fabp7 | -2.18 (active)
GCUCAACUUCUGAAUUAUATT against Enpep | 2.64 (active)
GCUGAACUGUCUCAGCUCATT against Tmem81 | 2.06 (active)
GGCUCAGGCAUUGUAACCATT against Dnm3 | -0.177
CCCAUGAUGCCAUCUUUAATT against 2410002F23Rik | -1.03
GCCUUGAACUAUGCAUAGATT against Eno2 | 1.7
GACAUUUGUAUGCAGUCAUTT against Vmn1r193 | -2.65 (active)
CCCUUGAUUAAGUGGAUUATT against Tgfa | 1.19
GUAUCCUUCACAACUGUCUTT against Olfr786 | -1.66
CCAAAUUCAUUCUAGCUCGTT against Klf6 | -0.597
GGGUGAUAAAUGUUUGAAUTT against Vmn1r45 | 0.338
GGAACACUGUAUCUUACGGTT against Mtmr6 | 0.599
GGGCCUGGAUUACUUACACTT against Srpk1 | 4.83 (active)
GAUUGGCUUCAAUCUAGUCTT against Olfr713 | 0.701
GCAGGCUACCUCUAAUCCATT against Slc23a3 | -0.241
GGUCUCCAUUUCUUUCUGCTT against Nmd3 | -0.952
GCAUCUUAGGCAUUGCUAGTT against Pcna | -0.156

Sequence | z-score
CGUACAACACGGAAACCUATT against Paqr5 | -0.448
GCCUUUGUACAAUGACUAUTT against Prpf38a | -0.127
GCUAAGGACACAAAAUCCATT against Slc38a10 | 0.129
GGAUAACAGAUGGUUAAUATT against Pramel48 | 0.202
GGGAAGAAGCUAAAGAAGATT against Wipf1 | 1.44
GGUUCUGGCUGGAAUCUACTT against Gnl1 | -0.987
CCUAAAUUUCCAACAGUCCTT against Tmem81 | 2.05 (active)
GGUCAAUUAUGAAGCACCUTT against Pabpc4 | 0.158
GGAAGAUCCUCGAUAGUCATT against Rgs7 | 1.2
GGGACCACCUUGAACACUATT against Slc52a3 | 1.81
CCAGUUAAGCCAAACUAUGTT against Wdr5 | -2.21 (active)
GGCUGCUAAUUGGAUUUUUTT against Ccnj | -0.936
GGAAGAAAAGACUUAUCGUTT against Jkamp | -0.663
GGGAUUCUCCAAAAGGAAGTT against Arhgap6 | 0.856
GGCUUGAUCAUGACUUAAATT against Armc8 | 0.638
CCUCGAAUGCAGACGUACGTT against Sdhb | 1.67
GGAGGAGGCAGAAACAACATT against Tex46 | 1.87
GCCUUCUUGAACUGAAAGATT against Spc24 | -2.04 (active)
GGGAAAAUGGCUUAACCGUTT against Siglecg | 0.703
GGGAAAUUUACAGAAAGUGTT against Igtp | 0.956
GGAGAAAAAUCCUACCGACTT against Zmym5 | 0.56
GGGCUUCUUUGACCUCAUCTT against Kdelr1 | -2.71 (active)

Sequence | z-score
GCUAAAGAAAAGUGGAGACTT against Pbdc1 | 0.165
GCAUACUUAGGAUACACGCTT against A830005F24Rik | -0.647
GCACUGAGCUUGACAAAGATT against Upp2 | -0.174
GGUCACUUCCUUAAUUUUATT against Disc1 | -1.62
GCGGAGGAUAGAGCAAAUUTT against Upf3b | -0.0448
GGAGUUAAACAAACAGAGUTT against Psma6 | -0.855
CCAAUGUUACGAGAAACUUTT against Smug1 | 1.02
GGCUCUCAACUAAAGCAGCTT against Snu13 | -1.18
GGAAAUCGAGGACUUAUACTT against Wnk4 | 3.54 (active)
GGCGGUUCAAAUGUCCUCATT against Fut2 | -2.02 (active)
GGAGCUGAAUGUCUGUAGCTT against Mzt2 | -1.31
GGUGAUAAUUAAUGUCUUGTT against Naip1 | 2.08 (active)
GGCUUUGUGGAUUUUGAAGTT against Cabp4 | -1.2
CCCUCAGUUGGUCACAUGUTT against Mpc1 | -0.182
GGAAAGCUUUCUUCACCUGTT against Olfr206 | -1.73
GGCAUCCUGUUGAAACUGATT against Vezt | -0.962
GCAAUUCCACGUAUGGAUUTT against Olfr652 | 0.336
GGUGUUUGAGUCAACAGACTT against Oard1 | -2.1 (active)
GGUAAAACAGGUAUGUCGCTT against Ramac | 0.48
GGAGAAGGUGCUCAAGUUGTT against Henmt1 | -2.45 (active)
GGUUCCUAAACAUACUUGUTT against Swi5 | 0.478
GGAUGUGGUUCAGAAGGCCTT against Stab1 | -0.29

Sequence | z-score
GGACAUUUUUAUUAGUGGATT against Gtpbp8 | 1.04
GGACACGUUUCUGUGUUGUTT against Tspan32 | 0.304
GGACAUUUUUCAUUUGUGATT against Zfhx4 | 1.28
GGAUCAAUGAAAAUGAGAATT against Fzr1 | -0.0554
CCUGUGAAGUAUAACAUCGTT against Fam234b | -0.722
GCGACUUUAGCUAAACAUGTT against Kcns2 | 1.79
GGAUGUGUGUGUCUCCUCATT against Prr9 | -0.256
GGCUUUUUGUUAAGGCAGCTT against Ap1ar | 1.59
CCGAAGCAUUUUCCCAUCUTT against Slc22a20 | -0.293
GCCCUGAACUACCUAGAAATT against Alg5 | 1.58
GGGAUUCCACGGAUACUGUTT against Rnase13 | -0.858
GGUCUACGUAGAGGAGCUGTT against Mrpl28 | 1.04
CCUUGUAGCUCUGAGGAUATT against Teddm3 | -0.529
GCCACUGGUUCCAAUCGUCTT against Ncs1 | -0.354
GCAGAGGAUAUAAAACAAGTT against Pde2a | -0.86
CCUUCUGUAUAGGUUCUGGTT against Slc41a3 | 0.716
GCAGUUGUCAUGCUAAACCTT against Ptpn2 | 2.89 (active)
GGAUCCUCUGGUAAAGGGATT against Gng11 | -1.75
GGAUCUCCAGAGCAGAAAATT against Nckap5 | -1.64
CCAGAAAACUCAGUUUGAATT against Magi3 | 0.518
GCCGUCUUGUGUGUAUCAATT against Olfr1342 | -0.186
GCAGGCUCUGCAUGAAGCATT against Alpl | -0.213

Sequence | z-score
GAUGUUCUUUGUCCACAUGTT against Olfr666 | -0.325
GCUCUAGGGUCGUAAUGUUTT against Ralb | -2.33 (active)
GGGCAAGAGAGUAGAACUGTT against Ambra1 | 0.383
GGAGAAGGAACUGUGUGAGTT against Nfkbil1 | -2.26 (active)
CGAACCUGUUGACGGAUUCTT against Wnt1 | 0.563
GGCAAAGCAACAAUAUCUATT against Cct7 | -0.809
GGACGAGGAGUACGAGCAATT against Nfkbia | 2.6 (active)
GCAAGAAAACCUUAGCUCATT against Trpm2 | -0.518
GGUGGUUUUCAUGUUUCCCTT against Olfr574 | -1.48
GCAAGCGAUGGCACAUAGATT against Ap1g2 | 1.03
CCACUUUCAGAAACAUUACTT against A2ml1 | -1.01
GGUACGGUAUGGAGAUCGGTT against Atpaf2 | 0.593
CCUGUACUGAACUACUUGATT against Kctd5 | 0.0535
GCGACUCCUAUAAUUUCUATT against Rpa3 | -2.17 (active)
GGUAACACAGAAGAAAUCUTT against Higd1a | -0.0444
CCAAAUAUCCGGCCAUGACTT against Lgals6 | -0.877
GGAAGUUGAAAUGCUGUCGTT against Clcnka | -2.24 (active)
GGAACAUCAUCAACCACUATT against Olfr911-ps1 | -1.53
GGCAGAAAAGAUGGAAAAUTT against Evi5l | -2.1 (active)
